Calls of active or inactive are those of the source. How the source made its calls: active means hit-call score of the fitted dose curve at least 0.9, where 1 is the maximum; inactive means score below 0.9.

This assay is described as follows: CCTE_Shafer_MEA_acute_burst_duration_mean: CCTE's Neural Acute Assay for Mean Burst Duration, Shafer Lab (AID 2284014). The method, then:
CCTE_Shafer_MEA_acute assay is conducted using Axion Biosystems 48 well microelectrode array (MEA) plates and Maestro recording system. Each well of the MEA plate contains a grid of 16 microelectrodes embedded in the culture surface. Electrically active cells, such as neurons, can be cultured over the electrodes, and electrical activity in these cells can be recorded extracellularly. The spontaneous firing of neurons is captured from each electrode on a microsecond timescale providing both temporally and spatially precise data. […] The CCTE_Shafer_MEA_acute assay uses primary cultures of rat cortical neurons. As these cultures mature over time, neural networks develop functional activity and form cohesive networks in which electrical activity can be highly coordinated. Baseline 40-minute recordings are made on days post-plating 13 or 15, followed by a secondary 40-minute recording after chemical exposure.CCTE_Shafer_MEA_acute_burst_duration_mean is a component of the CCTE_Shafer_MEA_acute assay. It measures the average time from the first spike (action potential firing) to the last spike in a single-electrode burst (temporally-clustered group of spikes) during a recording in a microelectrode array (MEA) using Axion Biosystems Maestro 768 channel amplifier with the AxIS adaptive spike detector. The recordings before and after chemical treatment are used to calculate a percent change in the mean burst duration in each well.Data from the assay component CCTE_Shafer_MEA_acute_burst_duration_mean was analyzed into 1 assay endpoint. This assay endpoint, CCTE_Shafer_MEA_acute_burst_duration_mean, was analyzed in the negative analysis fitting direction relative to DMSO as the negative control and baseline of activity. Using a type of functional reporter, gain or loss-of-signal activity can be used to understand electrical activity.
Spontaneous activity in the cortical cultures was recorded using an Axion Biosystems Maestro 768 channel amplifier and Axion Integrated Studios (AxIS) v1.8 (or later) software. The amplifier recorded from all channels simultaneously (gain = 1200 x; sampling rate = 12.5 kHz/channel): raw signals were filtered with a Butterworth band-pass filter (300-5000 Hz), which filters out slower local field potentials leaving only fast potentials, i.e., "spikes", arising from extracellular currents associated with action potentials (Pine 2006; Wheeler and Nam 2011). On-line spike detection of filtered signals was conducted with the AxIS adaptive spike detector, using a threshold of 8x the root mean squared (rms) noise on each channel. Any electrodes with rms noise levels greater than 5 uV were grounded (e.g., no data were recorded). Once grounded, an electrode was grounded for the duration of the experiment. All recordings were conducted at 37 C. Wells were deemed usable if on the day of the exposure >/= 10 electrodes were active (defined as >/= 5 spikes/min). On DIV 13 or 15, a minimum of three wells from one cortical culture preparation were treated with each compound (0.03-40 uM). Prior to recording baseline activity, each mwMEA plate was placed in the Maestro at 37 C and allowed to sit for 20 min while firing rates stabilized. Baseline activity (40 min) was recorded before the addition of each compound. An additional 40 min of spontaneous activity was recorded in the presence of each compound. Changes in network parameters relative to baseline were assessed following compound treatment.
Regarding `CC(C)(c1ccccc1)c1ccc(O)c(C(C)(C)c2ccccc2)c1`, the compound was classed as inactive.

In general, AC50 refers to the concentration at which the activity in the assay is half-maximal. As for `CC(=O)[O][Hg][c]1ccccc1`, the concentration at half-maximal activity (AC50) is 29.5 µM (active).

Consider `C=C(C)C(=O)[O][Sn]([CH2]CCC)([CH2]CCC)[CH2]CCC`, for which the concentration at half-maximal activity (AC50) is 3.11 µM (active).

`CC(=O)OC(c1ccccc1)C(Cl)(Cl)Cl` (centres undefined): the compound was called inactive.

Turning to `O=C(Nc1ccc2[nH]ccc2c1)c1cc2cc(F)ccc2n1Cc1cccc(F)c1`, the call was inactive.

With `ClC1(Cl)C2(Cl)C3(Cl)C4(Cl)C(Cl)(Cl)C5(Cl)C3(Cl)C1(Cl)C5(Cl)C24Cl` (centres undefined), the result was inactive.

As for `CCCCCCCCc1ccc(O)cc1`, the compound was classed as inactive.

With `CC(C)(C)c1cc(O)ccc1O`, the outcome was inactive.

For the compound `O=C(O)C(Cl)(Cl)Cl`, the compound was classed as inactive.

Turning to `O=C1C2(Cl)C3(Cl)C4(Cl)C(Cl)(Cl)C5(Cl)C3(Cl)C1(Cl)C5(Cl)C24Cl` (centres undefined), the AC50 was 9.11 µM (active).

As for `CCN1CCC2(CC1)COc1cc3c(cc12)N(C(=O)c1ccc(-c2ccc(-c4nnc(C)o4)cc2C)cc1)CC3`, the call was inactive.

Consider `O=C(O)C(F)(F)C(F)(F)C(F)(F)C(F)(F)C(F)(F)C(F)(F)C(F)(F)C(F)(F)C(F)(F)C(F)(F)F`, for which the AC50 was 20 µM (active).

For `COC(=O)Cc1ccccc1`, the result was inactive.

Regarding `C[C@]12CCC(=O)C[C@@H]1CC[C@@H]1[C@@H]2CC[C@]2(C)[C@@H](O)CC[C@@H]12`, the outcome was inactive.

Consider `CCC(C)(C)c1ccc(O)c(C(C)(C)CC)c1`, for which the outcome was inactive.

Turning to `CC(C)(C)CC(C)(C)c1ccc(O)cc1`, the outcome was inactive.

On to `CC(C)(OO)c1ccccc1`, for which the call was inactive.

Turning to `CCOP(=S)(OCC)SCSP(=S)(OCC)OCC`, the compound was called inactive.

`CCC(=O)C(CC(C)N(C)C)(c1ccccc1)c1ccccc1` (centres undefined): the AC50 was 0.208 µM (active).

The record behind these values is PubChem BioAssay (EPA / NIEHS).
